Compounds with a hit are over-represented: about 0.56% of the library has one in this group of screens.
ERp5 inh: blocks human ERp5 reductase activity on insulin; ERp5 insulin aggregation, absorbance 650 nm, 90 min; actives 0.05% (n = 350,000); Q15084; inhibition, % at 9.99 µM;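 active = mean replicate inhibition above about 25%, with every replicate also reaching it, limit read from the data, passing the limit was not always enough; inconclusive = only one of those two criteria met; inactive = neither criterion met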
Target sequence (Q15084 whole entry, looked up): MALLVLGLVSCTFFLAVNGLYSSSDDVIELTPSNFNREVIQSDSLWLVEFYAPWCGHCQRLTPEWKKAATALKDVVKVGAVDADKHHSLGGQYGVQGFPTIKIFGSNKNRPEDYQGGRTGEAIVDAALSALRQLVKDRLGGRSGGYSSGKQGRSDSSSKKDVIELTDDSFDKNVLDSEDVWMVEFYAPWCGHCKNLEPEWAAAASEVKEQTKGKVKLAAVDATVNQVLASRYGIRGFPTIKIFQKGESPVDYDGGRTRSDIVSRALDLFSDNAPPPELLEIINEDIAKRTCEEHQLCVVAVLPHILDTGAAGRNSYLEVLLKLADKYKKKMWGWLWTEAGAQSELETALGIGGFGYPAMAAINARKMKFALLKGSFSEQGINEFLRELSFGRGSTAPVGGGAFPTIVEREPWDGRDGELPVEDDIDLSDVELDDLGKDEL
PvdQ inh: P. aeruginosa PvdQ acylase inhibition | AID 488965 | actives 0.063% (n = 340,000) | inhibition, % at 10 µM | purified PvdQ acylase, fluorescence plate reader; in the data active = inhibition above about 30%, passing the limit was not always enough; inconclusive = no clear call, values can overlap the other calls
N-glyco inh: N-linked glycosylation inhibition; D54 ERlucT glycosylation luciferase reporter, 24 h; percent of 100 nM tunicamycin response; reporter increase, % at 12.5 µM; actives 0.23% (n = 360,000); AID 588692;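 active = mean luciferase reporter signal, scaled so untreated is 0 and the glycosylation-blocking control 100, at or above a set limit in every replicate; inconclusive = mean reaches the limit but not every replicate does; inactive = mean below the limit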;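 note: luciferase carries N-glycosylation sites so blocking glycosylation raises the light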
PDI inh: blocks human protein disulfide isomerase activity; PDI insulin aggregation turbidity, A650, 90 min; AID 588391; inhibition, % at 10 µM; actives 0.052% (n = 350,000); P07237;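 active = mean inhibition across replicates of 30% or more, whatever share of single replicates reach that level; inconclusive = mean inhibition below 30% while every single replicate reaches 30%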
Vif imaging: inhibitors of HIV Vif. actives 0.35% (n = 340,000). HEK293T cells, Vif self-association by quenched fluorescence, imaging, 24 h. inhibition, % at 7.49 µM; in the data active = inhibition above about 50%, passing the limit was not always enough; inconclusive = no clear call, values can overlap the other calls; inactive = below about 31%
Each line names hits and unclear results; the compound was inactive in the other large screens.

O=C1c2cccc3c(N4CCCCC4)ccc(c23)C(=O)N1c1ccc(O)cc1	Vif imaging 112
Cc1nnc(SC(C)C(=O)Nc2sc3c(c2C#N)CCCC3)[nH]c1=O (stereo not drawn)	Vif imaging 53
Cn1c(=O)n(C)c2cc(NS(=O)(=O)c3ccccc3)ccc21	N-glyco inh 34 (no result: ERp5 inh)
Cc1ccc(/C=N/n2c(-c3ccc(Cl)cc3)n[nH]c2=S)s1	none
CCOC(=O)c1ccc(NC(=O)c2ccccc2[N+](=O)[O-])cc1	none (no result: ERp5 inh)
CCOC(=O)C1=C(O)/C(=C/c2cc(OC)c(O)c(OC)c2)SC1=Nc1ccc(OC)cc1	none (no result: ERp5 inh)
c1cc(CNc2ccc3c(c2)OCO3)ccn1	none (no result: ERp5 inh)
O=C(Cc1ccc(-c2ccccc2)cc1)NCc1ccccc1	N-glyco inh inconclusive, Vif imaging 53.7 (no result: ERp5 inh)
Oc1ccccc1C=NNC(=S)NN=Cc1ccccc1O	none
O=C(CCN1C(=O)c2ccccc2C1=O)C1=NN[C@@H]2C(=O)N(c3ccc4c(c3)OCCO4)C(=O)[C@H]12	none (no result: PvdQ inh)
CN1CCN(C(c2ccc(Cl)cc2)c2cc(Cl)c3cccnc3c2O)CC1 (stereo not drawn)	N-glyco inh 33
CC(C)(C)OC(=O)[C@H](Cc1ccccc1)NC(=O)c1nc[nH]c1C(=O)N1CCc2ccccc2C1	N-glyco inh 32.7
Cc1nc(-c2ccc(-c3ccon3)s2)no1	none
CC1=C(C)/C(=N\OS(=O)(=O)c2ccccc2)C=CC1=O	Vif imaging 55.5
COc1ccc(C(C#N)N2CCC(c3ccccc3)=N2)cc1 (stereo not drawn)	none
COC(=O)c1ccc2c(=O)n(Cc3ccco3)c(SCC(=O)Nc3ccccc3Cl)nc2c1	none (no result: ERp5 inh)
O=C(NCC1CCCCC1)c1cc(S(=O)(=O)N2CCCCC2)ccc1Cl	none
COc1ccc2[nH]c3c4c(ccc3c2c1)C(=O)C=CC4=O	Vif imaging 52
Nc1nc(-c2ccccc2)cc(-c2ccccc2O)n1	N-glyco inh 35 (no result: ERp5 inh)
COc1cc(NCCCNC(C)C)c2nccc(C)c2c1	Vif imaging 67.4
CN(C)C(CNC(=O)CSc1nc2sc3c(c2c(=O)n1C)CCCC3)c1ccccc1 (stereo not drawn)	N-glyco inh 33
Cc1ccc(-n2nnc3c(=O)n(CC(=O)OCc4ccccc4)cnc32)cc1	Vif imaging 75 (no result: PDI inh)
O=c1cc(N=Nc2ccc(Cl)cc2)[nH]c(=O)[nH]1	N-glyco inh 70
COc1ccc(CNC(=O)C[C@H]2CC[C@@H]3[C@H](COc4ccc(NC(=O)C(C)C)cc4C(=O)N3C)O2)cc1	none (no result: PvdQ inh, N-glyco inh, PDI inh, Vif imaging)
CCc1nc2ccc(C(=O)NCCc3c[nH]c4ccccc34)cn2c1N(C=O)CCC(C)C	N-glyco inh 64.4 (no result: PvdQ inh)
C[N+]1(CC(O)c2ccccc2)CCCCCC1 (stereo not drawn)	none
COc1cccc(Oc2ccc(C(F)(F)F)cc2NC(=O)CN2C(=O)NC3(CCCC3)C2=O)c1	N-glyco inh 86
COc1ccc(C(=O)CSc2nnc(CNc3ccc(F)cc3)o2)cc1	none
Cc1ccc(C(C(=O)NCc2ccc(F)cc2)N(Cc2ccco2)C(=O)c2snc(C(N)=O)c2N)o1 (stereo not drawn)	Vif imaging 58
COc1ccc(-c2ccc(CCC(=O)O)n2-c2cc(OC)ccc2OC)cc1	none (no result: PvdQ inh)
CCOC(=O)C1=C(O)/C(=C/c2cn(CC(=O)NCC3CCCO3)c3ccccc23)SC1=Nc1ccc(C)cc1 (stereo not drawn)	Vif imaging 94 (no result: ERp5 inh)
CCC1(CC)NC(=O)N(CC(=O)Nc2ccc(OCc3ccccc3)cc2)C1=O	Vif imaging 54.9
CCCCn1c2ccccc2c2nnc(SCC(=O)NC3=NN=C(c4ccccc4)CS3)nc21	none (no result: PvdQ inh, N-glyco inh, PDI inh, Vif imaging)
CCn1c(SCc2ccc(C)cc2)nnc1C1CCN(S(=O)(=O)c2ccc(OC)cc2)CC1	none (no result: ERp5 inh)
CC1CCN(C(=O)COc2ccc3ccccc3c2Br)CC1	none
O=C(N/N=C/c1ccc(O)cc1O)C(=O)N/N=C/c1ccc(O)cc1O	Vif imaging 62.4
Cc1ccc(S(=O)(=O)N2CCN(C(=O)c3c(-c4ccccc4)noc3C)CC2)cc1	Vif imaging 52
O=C(N/N=C1\CCCc2ccccc21)c1ccccc1Cl	ERp5 inh 27.7
OCCCCCN=c1cc(-c2ccccc2)oc2ccc(Cl)cc12	N-glyco inh 50.9 (no result: ERp5 inh)
CCc1ccc(S(=O)(=O)Nc2cc3c(cc2C)n(C)c(=O)n3C)cc1	N-glyco inh 46
O=C(NCc1ccccc1)c1cc(-c2ccco2)on1	none
Cc1cccc(N(C(=O)c2csnn2)C(C(=O)NC2CCCCC2)c2ccccn2)c1C (stereo not drawn)	none
CN1CCc2c(sc3c2C(=O)NC(c2cccs2)N3)C1 (stereo not drawn)	Vif imaging 80
CCc1ccc(N2C(=O)Nc3ccccc3C2(O)C(=O)N2CCN(c3ccccn3)CC2)cc1 (stereo not drawn)	N-glyco inh 38
S=c1[nH]nc(Nc2ccccc2Cl)s1	none
O=C(O)c1cc2nccc(-c3ccco3)n2n1	PvdQ inh 39
CCOC(=O)C1(Cc2cccc(F)c2)CCN(C(=O)C2CCOCC2)CC1	none
Cn1c(SCC(=O)c2ccc(F)cc2)nnc1-c1cnccn1	Vif imaging 121.8 (no result: ERp5 inh)
CCCNC(=O)C[C@@H]1C[C@@H]2c3cc(NC(=O)CC4CC4)ccc3O[C@@H]2[C@H](CO)O1	none (no result: PvdQ inh, N-glyco inh, PDI inh, Vif imaging)
Cc1cc(C(=O)COC(=O)c2ccc[nH]c2=O)c(C)n1C1CC1	none (no result: Vif imaging)
CC(CCC(=O)O)C1CCC2C3CCC4C[C@H](O)CCC4(C)C3CC(=O)C12C (stereo partly drawn)	Vif imaging 52.6
O=C(CCN1CCCCC1)N[C@@H]1CC[C@@H](CC(=O)N2CCC(Cc3ccccc3)CC2)O[C@H]1CO	none (no result: PvdQ inh, N-glyco inh, PDI inh, Vif imaging)
Cc1ccccc1NC(=S)N1CCN(Cc2ccc3c(c2)OCO3)CC1	none (no result: ERp5 inh)
COc1ccc(CC(=O)OCC(=O)Nc2ccc(N3CCOCC3)cc2)cc1	Vif imaging 81
O=C(Nc1ncc([N+](=O)[O-])s1)c1ccccc1Br	none
CCOC(=O)C1(Cc2cccc(F)c2)CCN(C(=O)C2CCCO2)CC1 (stereo not drawn)	Vif imaging 51.4
C[C@@]12C(=O)Nc3cc(F)ccc3C(=O)N1[C@H]1c3ccccc3OC[C@@H]1[C@@H]2c1ccccc1	N-glyco inh 26 (no result: ERp5 inh)
Cc1ccc(NC(=O)COC(=O)c2ccc([N+](=O)[O-])s2)c(C)c1	none
C[C@H]1CN([C@@H](C)CO)C(=O)c2cc(C3=CCCC3)cnc2O[C@H]1CN(C)C(=O)c1ccccn1	none (no result: PvdQ inh, N-glyco inh, PDI inh, Vif imaging)
O=C1N[C@@H](Cc2ccccc2)[C@@H](c2ccco2)O1	PvdQ inh 48.7
c1ccc2c(c1)C1=NCCN1c1ccccc1-2	N-glyco inh 78 (no result: PvdQ inh)
CCOC(=O)N1CCN(c2ccc(O)cc2)CC1	none (no result: ERp5 inh)
CNc1ccc(C(=O)c2ccccc2C(=O)O)cc1[N+](=O)[O-]	none
CCCN(C)C[C@@H]1Oc2cc(-c3ccc(F)cc3)ccc2S(=O)(=O)N([C@@H](C)CO)C[C@@H]1C	ERp5 inh 31.9 (no result: PvdQ inh, N-glyco inh, PDI inh, Vif imaging)
C[C@H](Cc1ccccc1)Nc1ncnc2c1ncn2[C@@H]1O[C@H](CO)[C@@H](O)[C@H]1O	Vif imaging 64.7
CC(NC(=O)CSc1nc2c(c(C(F)(F)F)n1)CCc1ccccc1-2)c1ccccc1 (stereo not drawn)	Vif imaging 63
O=C(C[C@H]1C[C@H]2c3cc(NS(=O)(=O)c4ccccc4)ccc3O[C@H]2[C@H](CO)O1)NC1CCCC1	none (no result: PvdQ inh, N-glyco inh, PDI inh, Vif imaging)
C[C@H](CO)N1C[C@H](C)[C@H](CN(C)CC2CCCCC2)OCCCC[C@H](C)Oc2ccc(NS(=O)(=O)c3ccccc3)cc2C1=O	none (no result: PvdQ inh, N-glyco inh, PDI inh, Vif imaging)
